Format in all cases: functional
Assay [1] relates to Plasmodium falciparum. Nature of the assay: GSK_TCMDC: Inhibition of Plasmodium falciparum 3D7 in whole red blood cells, using parasite LDH activity as an index of growth. Test compounds present at 2uM.
For assay [2], the system named is Plasmodium falciparum. Nature of the assay: GSK_TCMDC: Inhibition of Plasmodium falciparum Dd2 in whole red blood cells, using parasite LDH activity as an index of growth. Test compounds present at 2uM.
The test system of another assay is HepG2. In words: GSK_TCMDC: Percent inhibition of human HepG2 cell line. Test compounds present at 10uM.

The Inhibition is the percentage by which the read-out fell short of the control.

Consider `Cl.O=c1cc(NCCCNCc2cc3c(Cl)cccc3s2)[nH]c2ccccc12`, for which the Inhibition was 100% with Plasmodium falciparum [1], 57% in the assay on Plasmodium falciparum [2] and 6% with HepG2.
On to `CCOc1cc(C(C)C)ccc1C1CCN(CCCCNC(=O)c2ccc(NC(=O)c3ccc(Cl)cc3)cc2)CC1`, for which the results for the Inhibition in the assay with Plasmodium falciparum [1], with Plasmodium falciparum [2] and in the assay on HepG2 were 100%, 98% and 32%, respectively.
In the case of `CN(CCCNc1ccc(C(=O)Nc2ccc(C(F)(F)F)cc2)cc1[N+](=O)[O-])Cc1ccccc1`, the Inhibition in the assay on Plasmodium falciparum [1] was 100%; in the assay with Plasmodium falciparum [2], 48%; in the assay on HepG2 it was 25%.
With `COc1ccc(NC(=O)c2ccc3[nH]c(-c4ccc(Cl)cc4)cc3c2)cc1OCCN(C)C`, the figures for the Inhibition in the assay with Plasmodium falciparum [1], with Plasmodium falciparum [2] and in the assay with HepG2 were 100%, 78% and 32%, respectively.
In the case of `COc1ccc2nc3cc(Cl)ccc3c(NCCCCN)c2c1.Cl`, the Inhibition amounted to 100% in the assay with Plasmodium falciparum [1], 62% with Plasmodium falciparum [2] and 52% in the assay on HepG2.
Consider `CCCc1cc(=O)oc2cc(OC)c(C(=O)CC(C)C)c(OC)c12`, for which the Inhibition came out at 81% in the assay on Plasmodium falciparum [1], 67% in the assay with Plasmodium falciparum [2] and 3% with HepG2.
On to `FC(F)(F)c1ccc2[nH]c(-c3cccc(-c4ccc(CNCC5CCCO5)cc4)c3)nc2c1.O=C(O)C(F)(F)F` (stereo not drawn), for which the Inhibition in the assay on Plasmodium falciparum [1] amounted to 99%; in the assay with Plasmodium falciparum [2] it was 99%; in the assay on HepG2, 29%.
For `COc1ccc(N2CCN(CCCCNC(=O)c3ccc(NC(=O)c4ccc(C(F)(F)F)cc4)cc3)CC2)c(OC)c1`, the values for the Inhibition in the assay with Plasmodium falciparum [1], in the assay with Plasmodium falciparum [2] and in the assay with HepG2 were 100%, 8% and 4%, respectively.
With `COc1cccc(C(O)CNc2ccnc(Nc3cccc(-c4csc(C)n4)c3)n2)c1` (stereo not drawn), the Inhibition is 99% in the assay on Plasmodium falciparum [1], 73% in the assay on Plasmodium falciparum [2] and 38% in the assay on HepG2.
For `COc1ccc(N2CCN(CCCCNC(=O)c3ccc(NC(=O)c4ccc(Cl)cc4)cc3)CC2)c(C)c1`, the Inhibition is given as 100% with Plasmodium falciparum [1], 51% with Plasmodium falciparum [2] and 42% in the assay with HepG2.
`O=C(Nc1cccc(CN2CCCN(Cc3ccc(O)cc3)CC2)c1)c1cc2ccccc2s1.O=C(O)C(F)(F)F`: the Inhibition with Plasmodium falciparum [1] turned out to be 100%; with Plasmodium falciparum [2], 90%; in the assay on HepG2, 27%.
`CCN(CC)CCN(Cc1ccc(-c2ccc(C(F)(F)F)cc2)cc1)C(=O)c1ccc(-c2ccc(C#N)cc2)cc1`: the Inhibition is 89% with Plasmodium falciparum [1], 31% with Plasmodium falciparum [2] and 38% in the assay on HepG2.
For `CC(=O)Oc1c(C2CCN(CCCCNC(=O)c3ccc(NC(=O)c4ccc(Cl)cc4)cc3)CC2)ccc2c1CCCC2`, in that order: 100%, 80% and 21%.
For `Oc1ccc(-c2cc(-c3ccc(O)cc3)nc(-c3ccccc3)n2)cc1`, the results for the Inhibition in the assay with Plasmodium falciparum [1], with Plasmodium falciparum [2] and in the assay with HepG2 were 96%, 97% and 0%, respectively.
The like results for `Cc1nn(C)cc1C(C)Nc1nncc(-c2ccc(C(F)(F)F)cc2)n1` (stereo not drawn) were, in that order, 100%, 99% and 0%.
On to `COc1cc2c(cc1OC)CN(CCCCNC(=O)c1ccc(NC(=O)c3cc(Cl)cc(Cl)c3)cc1)CC2`, for which the Inhibition amounted to 99% in the assay with Plasmodium falciparum [1], 75% in the assay on Plasmodium falciparum [2] and 19% with HepG2.
Turning to `COc1ccc2nccc([C@@H](O)CN3CCC(NCc4ccc5sc(=O)[nH]c5c4)CC3)c2c1.O=C(O)C(=O)O`, the Inhibition in the assay on Plasmodium falciparum [1] amounted to 98%; in the assay with Plasmodium falciparum [2], 0%; in the assay with HepG2, 1%.
Take `CCC(C)NC(=O)Cn1c2ncccc2c(=O)n1-c1ccc(C)cc1` (stereo not drawn): the figures for the Inhibition in the assay with Plasmodium falciparum [1], with Plasmodium falciparum [2] and with HepG2 were 95%, 63% and 4%, respectively.
With `O=C(NC1CCN(c2ccnc3cc(Cl)ccc23)C1)c1cccc(F)c1.O=C(O)C(F)(F)F` (stereo not drawn), the Inhibition in the assay with Plasmodium falciparum [1] is given as 95%; in the assay with Plasmodium falciparum [2], 98%; in the assay with HepG2, 30%.
As for `Cc1ccc(S(=O)(=O)n2nccc2-c2c(-c3ccc(Cl)cc3)noc2C)cc1`, the values for the Inhibition in the assay with Plasmodium falciparum [1], in the assay on Plasmodium falciparum [2] and in the assay with HepG2 were 97%, 97% and 0%, respectively.
In the case of `Cc1cccc2nc(-c3cccc(-c4cccc(NC(=O)c5ccoc5)c4)c3)[nH]c12`, the Inhibition in the assay with Plasmodium falciparum [1] came out at 99%; with Plasmodium falciparum [2], 71%; in the assay with HepG2, 19%.
The like results for `Br.CCC(CCON1C(N)=NC(N)=NC1(C)C)c1ccc(Cl)c(Cl)c1` (stereo not drawn) were, in that order, 94%, 98% and 68%.
As to `CCCNCc1ccc(-c2ccc(CN(CCOC)C(=O)c3nn(-c4ccccc4)nc3C)cc2)nc1.O=C(O)C(F)(F)F`, the results for the Inhibition with Plasmodium falciparum [1], with Plasmodium falciparum [2] and in the assay on HepG2 were 99%, 71% and 18%, respectively.
For the molecule `Cc1ccc(Nc2ccnc3ccc(C(F)(F)F)cc23)cc1O.O=C(O)C(F)(F)F`, the Inhibition with Plasmodium falciparum [1] was 100%; with Plasmodium falciparum [2], 69%; in the assay with HepG2, 23%.
Take `Cc1cc(NCC(c2ccccc2)c2ccccc2)nc(NCC2CCCCC2)n1`: the Inhibition in the assay on Plasmodium falciparum [1] is reported as 100%; in the assay on Plasmodium falciparum [2] it was 93%; with HepG2, 12%.
For the molecule `COC(=O)C(c1ccc(NC(=O)[C@H](CC(C)C)NC(=O)OC(C)(C)C)cc1)c1ccc(NC(=O)[C@H](CC(C)C)NC(=O)OC(C)(C)C)cc1`, the Inhibition in the assay with Plasmodium falciparum [1] is on record as 94%; in the assay on Plasmodium falciparum [2] it was 42%; with HepG2, 0%.
For `Cc1cnc(-c2ccc(NC(=O)N3CCc4cc5nccc(N6CCN7CCC[C@H]7C6)c5cc43)c3ccccc23)o1.Cl`, the Inhibition in the assay on Plasmodium falciparum [1] turned out to be 100%; with Plasmodium falciparum [2] it was 45%; in the assay with HepG2 it was 12%.
`Cc1cc(OCCCn2ccnc2)ccc1-c1csc(/N=C(\N)NCc2ccccc2)n1`: the Inhibition in the assay with Plasmodium falciparum [1] is reported as 92%; in the assay on Plasmodium falciparum [2], 42%; in the assay on HepG2, 26%.
Consider `CC(C)C(=O)ONC1=NC(C)(C)N(OCCCOc2cc(Cl)c(Cl)cc2Cl)C(NOC(=O)C(C)C)=N1`, for which the Inhibition in the assay on Plasmodium falciparum [1] stood at 92%; in the assay on Plasmodium falciparum [2], 93%; in the assay on HepG2 it was 64%.
`O=C(NC1CCN(Cc2ccccc2)CC1)c1ccc(-c2nc3cc4ccccc4cc3[nH]2)s1`: the Inhibition with Plasmodium falciparum [1] amounted to 99%; in the assay on Plasmodium falciparum [2] it was 25%; in the assay on HepG2, 13%.
As for `COc1ccc(Nc2cc(C)nc(Nc3ccc(NC(C)=O)cc3)n2)cc1`, the Inhibition in the assay on Plasmodium falciparum [1] is 98%; in the assay on Plasmodium falciparum [2], 31%; with HepG2, 16%.

The values are drawn from ChEMBL document CHEMBL1157539, “Thousands of chemical starting points for antimalarial lead identification” (Nature, 2010).
